Assay results taken from PubChem BioAssay (NCATS).
Results filed as inconclusive are left out. The source made the active and inactive calls. Calls come from the whole dose curve; as a rule, active = well fitted inhibition curve with a large enough effect; inconclusive = small, poorly fitted or top-dose-only effect; inactive = flat fitted curve, though single readings scatter.

The compounds below were run on HACAT (assay: qHTS assay to identify novel small-molecules to repurpose for Merkel cell carcinoma treatment (AID 1296009; note: nearly all actives have a fitted effect of over 60% in size)). Conditions: MCC and control cell lines, CellTiter-Glo viability, 72 h; at 44.8 µM (top of the series) unless noted.
Method in brief: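 Luminescence from CellTiter-Glo, read 10 min after addition at room temperature, reported viability following a 72 hr, 37 degree celsius treatment with NPC or MIPE compounds in titration; values normalized to plate controls.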

Row | Compound | outcome
1 | C=CC1C(O[C@@H]2O[C@H](CO)[C@@H](O)[C@H](O)[C@H]2O)OC=C(C(=O)OC)C1CC(=O)O (some centres undefined) | inactive [at 17.4 µM]
2 | CC(C)(O)c1ccc2c(c1)C(O)CC1C(C)(C(=O)O)CCCC21C (centres undefined) | inactive
3 | CC(C)(O)C1CCC2(C)C3C(O)C4C(C13)C42CO (centres undefined) | inactive
4 | O=c1ccn(C2OC(CO)C(O)C2O)c(=O)[nH]1 (centres undefined) | inactive
5 | CCCC(N[C@@H](C)C(=O)N1[C@H](C(=O)O)C[C@@H]2CCCC[C@@H]21)C(=O)OCC (some centres undefined) | inactive
6 | CCC[C@@H]1C[C@@H](C(=O)N[C@@H]([C@H]2O[C@H](SC)[C@H](O)[C@@H](O)[C@@H]2O)[C@@H](C)O)N(C)C1 | inactive
7 | COc1cc([C@H]2OC[C@@H]3[C@@H](c4ccc(O[C@@H]5O[C@H](CO)[C@@H](O)[C@H](O)[C@H]5O)c(OC)c4)OC[C@]23O)ccc1O | inactive [at 17.4 µM]
8 | O=C(OCc1cccc(O)c1O[C@@H]1O[C@H](CO)[C@@H](O)[C@H](O)[C@H]1O)C1(O)C(=O)C2C=CC1C1C=CC(=O)C(O)(C(=O)OCc3cccc(O)c3O[C@@H]3O[C@H](CO)[C@@H](O)[C@H](O)[C@H]3O)C21 (some centres undefined) | inactive [at 9.27 µM]
9 | COC(=O)CC[C@@H](C)[C@H]1CC[C@H]2[C@@H]3CC(=O)[C@H]4C[C@H](OC(C)=O)CC[C@]4(C)[C@H]3CC[C@]12C | inactive
10 | FC(F)(F)c1cc(C(F)(F)F)c2ccc3nc(-c4nnco4)cn3c2n1 | inactive
11 | COc1c(C)c2c(c(O)c1C/C=C(\C)CC/C=C(\C)CCC(=O)O)C(=O)OC2 | inactive
12 | CC[C@@H](c1ccc(F)c(F)c1)n1c(C(=O)OC)c(-c2ccno2)[nH]c1=S | inactive
13 | CC(C)=CCC/C(C)=C/CC/C(C)=C/CC[C@]1(C)CCc2cc(O)cc(C)c2O1 | inactive [at 17.4 µM]
14 | CC1=CC(=O)CC(C)(C)C1CCC(C)OC1OC(COC(=O)c2cc(O)c(O)c(O)c2)C(O)C(O)C1O (centres undefined) | inactive [at 17.4 µM]
15 | COc1ccc(/C=C/C(=O)O[C@H]2[C@@H]3C=CO[C@@H](O[C@@H]4O[C@H](CO)[C@@H](O)[C@H](O)[C@H]4O)[C@@H]3[C@@]3(CO)O[C@@H]23)cc1O | inactive [at 17.4 µM]
16 | Cc1ncc([N+](=O)[O-])n1CC(O)CN1CCOCC1 (centres undefined) | inactive
17 | C=CC(C)(O)CC/C=C(/C)C(=O)OC1C(OC2OCC(OC3OC(CO)C(O)C(O)C3O)C(OC3OCC(O)C(OC4OC(C)C(O)C(O)C4O)C3O)C2O)COC(OC(=O)C23CCC(C)(C)CC2C2=CCC4C5(C)CCC(OC6OC(CO)C(OC7OC(CO)C(O)C(OC8OCC(O)C(O)C8O)C7O)C(O)C6O)C(C)(C)C5CCC4(C)C2(C)CC3O)C1O (centres undefined) | inactive [at 4.96 µM]
18 | O=C1C[C@@H](c2ccc(O)cc2)Oc2cc(O)ccc21 | inactive
19 | CC(C)CC(=O)n1cc(C(N)=O)c(=O)cc1C(O)c1ccccc1 (centres undefined) | inactive
20 | COc1cc([C@H]2OC[C@]3(OC(C)=O)[C@@H](c4ccc(O[C@@H]5O[C@H](CO)[C@@H](O)[C@H](O)[C@H]5O)c(OC)c4)OC[C@H]23)ccc1O | inactive [at 17.4 µM]

Row | Compound | outcome
21 | CC(C)=CCc1ccc(Oc2c(O)cc(C)cc2CO)c(C(=O)O)c1O | inactive
22 | O=C(O)CCc1cccc(O[C@@H]2O[C@H](CO)[C@@H](O)[C@H](O)[C@H]2O)c1O | inactive
23 | COC(=O)[C@@]1(O)C=CC[C@@H]2[C@@]3(C)C[C@@H](c4ccoc4)OC(=O)[C@H]3CC[C@]21C | inactive
24 | CC(C)CC(=O)OC[C@H]1O[C@@](COC(=O)CC(C)C)(O[C@H]2O[C@H](CO)[C@@H](O)[C@H](O)[C@H]2O)[C@@H](OC(=O)CC(C)C)[C@@H]1OC(=O)CC(C)C | inactive [at 17.4 µM]
25 | C=CC(C)(C)O[C@@H]1O[C@H](CO[C@@H]2OC[C@](O)(CO)[C@H]2O)[C@@H](O)[C@H](O)[C@H]1O | inactive
26 | CCC(C)/C=C(C)/C=C/C1=CC2=C(Cl)C(=O)C(C)(OC(C)=O)C(=O)C2=CN1C1CCCCN(C(CCC(N)=O)C(=O)O)C1=O (centres undefined) | inactive [at 17.4 µM]
27 | CN[C@@H]1[C@@H](O)[C@@H](O[C@@H]2[C@@H](O)[C@H](O[C@H]3O[C@H](CN)[C@@H](O)[C@H](O)[C@H]3O)[C@@H](N)C[C@H]2NC(=O)[C@@H](O)CN)OC[C@]1(C)O | inactive
28 | O=C(O)C[C@@H](NC(=O)c1cc(-c2ccc(-c3ccncc3)cc2)cs1)c1ccccc1 | inactive
29 | CC(CCC1(O)OC2CC3C4CCC5CC(O[C@@H]6O[C@H](CO)[C@@H](O)[C@H](O)[C@H]6O[C@@H]6OC[C@@H](O)[C@H](O)[C@H]6O)C(O)CC5(C)C4CCC3(C)C2C1C)CO[C@@H]1O[C@H](CO)[C@@H](O)[C@H](O)[C@H]1O (some centres undefined) | inactive [at 9.27 µM]
30 | O=C(O[C@H]1[C@@H]2C[C@@H]3OC[C@@](O)([C@H]2[C@H](O[C@@H]2O[C@H](CO)[C@@H](O)[C@H](O)[C@H]2O)O3)[C@@H]1O)c1ccccc1 | inactive [at 17.4 µM]
31 | C[C@H]1C[C@H]2[C@@H]3CCC4=CC(=O)C=C[C@]4(C)[C@@]3(F)[C@@H](O)C[C@]2(C)[C@@]1(O)C(=O)COP(=O)(O)O | inactive
32 | CCOC(=O)c1ccc(N(C)c2csc(-c3ccccc3)n2)cc1 | inactive
33 | C[C@@H]1C[C@H](O[C@@H]2O[C@H](CO[C@@H]3OC[C@](O)(CO)[C@H]3O)[C@@H](O)[C@H](O)[C@H]2O)CC(C)(C)[C@H]1/C=C/[C@@H](C)O | inactive [at 17.4 µM]
34 | Oc1ccc([C@H]2COc3cc(O)ccc3C2)cc1 | inactive
35 | CC(C)(C)c1cc(CN2CCN(CC(O)c3ccc(Cl)cc3)CC2)cc(C(C)(C)C)c1O (centres undefined) | inactive
36 | COc1cc(C2c3cc(O)c(OC)cc3CC(CO)C2CO)ccc1O (centres undefined) | inactive
37 | O=C1Nc2ccc(O)cc2O[C@H]1O[C@@H]1O[C@H](CO)[C@@H](O)[C@H](O)[C@H]1O | inactive
38 | Clc1ccc2c(c1)C1=NCCN1c1c(-c3noc(C4CC4)n3)ncn1-2 | inactive
39 | C=C[C@H]1[C@H](O[C@@H]2O[C@H](CO)[C@@H](O)[C@H](O)[C@H]2O)OC=C(C(=O)OC)[C@H]1C[C@@H]1N[C@H](C(=O)O)Cc2c1[nH]c1ccccc21 | inactive [at 17.4 µM]
